Reference: PubChem BioAssay (Tox21)
Records with an inconclusive call do not appear. Activity calls are given as the source filed them. Unless noted, the call rests on the fitted dose curve; in most records, active means well fitted curve in the direction sought with a large enough effect in the repeat runs; inconclusive means weak or mixed curves; inactive means no such curve, though single readings can be large; an effect the other way counts as inactive or inconclusive.

What was measured:
[1] = qHTS assay to identify small molecule antagonists of the thyroid receptor (TR) signaling pathway (AID 743065); further: series mostly up to about 70 µM; nearly all actives have a fitted effect of over 55% in size
Procedure, shortened: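 GH3.TRE-Luc rat pituitary cells (two TREs driving luciferase) were dosed with compound, then stimulated with 1 nM T3 (final) for 23.5 h at 37 C. ONE-Glo luminescence was the read-out, with CellTiter-Fluor fluorescence as the cytotoxicity counter-screen.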

[2] = system: thyroid hormone receptor (rat, GH3 cells); assay: qHTS assay to identify small molecule agonists of the thyroid receptor (TR) signaling pathway (AID 743066; calls by dose curve)
[3] = molecular target: Estrogen receptor (Homo sapiens) (UniProt P03372); assay: qHTS assay to identify small molecule antagonists of the estrogen receptor alpha (ER-alpha) signaling pathway (AID 743069; active means well fitted curve in the direction sought with a large enough effect in the signal ratio in the repeat runs, not every such curve was filed as active; the % refers to the signal ratio)
Estrogen receptor (Homo sapiens), sequence (P03372 whole entry, looked up): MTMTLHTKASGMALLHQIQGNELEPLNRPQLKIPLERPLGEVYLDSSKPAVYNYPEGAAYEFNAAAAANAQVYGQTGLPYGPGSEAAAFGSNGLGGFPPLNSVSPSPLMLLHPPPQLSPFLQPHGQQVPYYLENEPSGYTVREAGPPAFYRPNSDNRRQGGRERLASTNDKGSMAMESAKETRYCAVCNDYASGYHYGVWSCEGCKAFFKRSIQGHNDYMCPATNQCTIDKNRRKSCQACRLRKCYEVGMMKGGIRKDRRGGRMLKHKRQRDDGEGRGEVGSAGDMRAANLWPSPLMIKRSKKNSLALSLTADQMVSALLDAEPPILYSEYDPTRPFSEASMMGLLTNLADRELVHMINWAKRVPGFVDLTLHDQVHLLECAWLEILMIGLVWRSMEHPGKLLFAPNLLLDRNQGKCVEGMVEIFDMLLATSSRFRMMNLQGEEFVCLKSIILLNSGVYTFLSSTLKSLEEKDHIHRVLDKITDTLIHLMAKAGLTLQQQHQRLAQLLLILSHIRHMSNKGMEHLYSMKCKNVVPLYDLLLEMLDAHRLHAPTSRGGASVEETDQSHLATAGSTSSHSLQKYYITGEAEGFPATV
Procedure, shortened: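 Reporter cells (ER-alpha-bla, HEK293 background) are conditioned overnight in stripped-serum medium (2% charcoal-stripped FBS). Compound and 17beta-estradiol exposure runs 18 hr at 37C, 5% CO2.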

[4] = qHTS assay to identify small molecule antagonists of the estrogen receptor alpha (ER-alpha) signaling pathway - cell viability counter screen (AID 743074; calls by dose curve;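 further: HEK293 cells carrying ER-alpha-UAS-bla reporter stimulated with 17beta-estradiol; nearly all actives have a fitted effect of over 45% in size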)
[5] = molecular target: Estrogen receptor (Homo sapiens) (UniProt P03372); assay: qHTS assay to identify small molecule agonists of the estrogen receptor alpha (ER-alpha) signaling pathway (AID 743075; calls by dose curve;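 further: HEK293 GripTite cells with ER-alpha and UAS-driven beta-lactamase reporter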)
[6] = molecular target: Estrogen receptor (Homo sapiens) (UniProt P03372); assay: qHTS assay to identify small molecule agonists of the estrogen receptor alpha (ER-alpha) signaling pathway using the BG1 cell line (AID 743079); further: nearly all actives have a fitted effect of over 20% in size
[7] = qHTS assay to identify small molecule antagonists of the estrogen receptor alpha (ER-alpha) signaling pathway using the BG1 cell line (AID 743080; calls by dose curve;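 further: BG1 cells stimulated with 17beta-estradiol alongside compound; series mostly up to about 70 µM; nearly all actives have a fitted effect of over 25% in size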)
Procedure, shortened: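 Readout is ONE-Glo luminescence, taken 30 min at room temperature after reagent addition, preceded by a CellTiter-Fluor viability read; BG1-Luc-4E2 cells had received compound and 17beta-estradiol for 21.5 h at 37 C.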

[8] = qHTS assay to identify small molecule antagonists of the estrogen receptor alpha (ER-alpha) signaling pathway using the BG1 cell line - cell viability counter screen (AID 743081);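 further: compound given together with 17beta-estradiol as the ER stimulus; series mostly up to about 70 µM; nearly all actives have a fitted effect of over 45% in size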
[9] = molecular target: Aromatase (Homo sapiens) (UniProt P11511); assay: qHTS assay to identify aromatase inhibitors (AID 743083); further: series mostly up to about 70 µM; nearly all actives have a fitted effect of over 55% in size
Aromatase (Homo sapiens), sequence (P11511 whole entry, looked up): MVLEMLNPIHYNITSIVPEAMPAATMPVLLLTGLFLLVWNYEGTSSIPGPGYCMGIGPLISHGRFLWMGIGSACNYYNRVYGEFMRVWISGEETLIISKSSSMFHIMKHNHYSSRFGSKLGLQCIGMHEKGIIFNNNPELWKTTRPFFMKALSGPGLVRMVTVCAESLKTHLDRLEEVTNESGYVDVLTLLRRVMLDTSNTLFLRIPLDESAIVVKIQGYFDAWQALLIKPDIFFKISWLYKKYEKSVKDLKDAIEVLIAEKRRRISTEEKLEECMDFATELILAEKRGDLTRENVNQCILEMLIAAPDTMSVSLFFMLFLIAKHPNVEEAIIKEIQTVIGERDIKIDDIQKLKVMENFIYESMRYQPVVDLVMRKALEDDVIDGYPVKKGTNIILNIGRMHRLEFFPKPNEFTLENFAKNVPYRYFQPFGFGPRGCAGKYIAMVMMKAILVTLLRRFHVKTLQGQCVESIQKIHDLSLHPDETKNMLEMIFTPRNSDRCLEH

[10] = qHTS assay to identify aromatase inhibitors - cell viability counter screen (AID 743084);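 further: cells stimulated with testosterone during compound exposure; nearly all actives have a fitted effect of over 55% in size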
[11] = molecular target: Aryl hydrocarbon receptor (Homo sapiens) (UniProt P35869); assay: qHTS assay to identify small molecule that activate the aryl hydrocarbon receptor (AhR) signaling pathway (AID 743085);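 further: HG2L7.5c1 human HepG2 liver cells with stably integrated DRE-driven firefly reporter; series mostly up to about 70 µM; nearly all actives have a fitted effect of over 15% in size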
Aryl hydrocarbon receptor (Homo sapiens), sequence (P35869 whole entry, looked up): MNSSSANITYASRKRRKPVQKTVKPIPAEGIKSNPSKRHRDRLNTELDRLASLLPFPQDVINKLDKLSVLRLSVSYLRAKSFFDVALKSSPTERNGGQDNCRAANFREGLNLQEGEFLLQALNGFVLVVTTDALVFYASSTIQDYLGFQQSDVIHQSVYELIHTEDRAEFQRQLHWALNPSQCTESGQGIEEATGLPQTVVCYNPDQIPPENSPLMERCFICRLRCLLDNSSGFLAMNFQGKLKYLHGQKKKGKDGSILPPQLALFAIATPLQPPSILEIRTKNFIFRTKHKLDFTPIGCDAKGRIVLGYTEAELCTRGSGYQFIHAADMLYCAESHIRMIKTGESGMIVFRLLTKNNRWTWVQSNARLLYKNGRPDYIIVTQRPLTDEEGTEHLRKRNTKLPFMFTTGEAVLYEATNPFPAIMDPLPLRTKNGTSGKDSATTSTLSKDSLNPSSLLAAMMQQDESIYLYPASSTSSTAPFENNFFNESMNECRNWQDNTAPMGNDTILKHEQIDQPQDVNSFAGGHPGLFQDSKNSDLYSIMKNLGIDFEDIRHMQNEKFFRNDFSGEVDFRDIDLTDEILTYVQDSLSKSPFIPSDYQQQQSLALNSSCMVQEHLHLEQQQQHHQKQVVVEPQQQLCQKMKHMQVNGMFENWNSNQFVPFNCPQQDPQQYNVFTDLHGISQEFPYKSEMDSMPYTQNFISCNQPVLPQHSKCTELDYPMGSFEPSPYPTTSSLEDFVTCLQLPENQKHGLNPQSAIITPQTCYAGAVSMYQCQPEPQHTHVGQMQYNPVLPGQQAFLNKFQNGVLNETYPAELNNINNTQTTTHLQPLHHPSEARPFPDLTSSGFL
Procedure, shortened: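 Steps: seed HepG2-AhR-luc cells; allow 5 h at 37C; pin-transfer test compound or vehicle; incubate 24 h at 37C; add viability dye (30 min, 37C) and read fluorescence; add luciferase substrate (30 min, RT) and read luminescence.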

[12] = qHTS assay to identify small molecule that activate the aryl hydrocarbon receptor (AhR) signaling pathway - cell viability counter screen (AID 743086);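 further: HepG2 liver cells carrying the AhR DRE luciferase reporter; series mostly up to about 70 µM; nearly all actives have a fitted effect of over 45% in size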
Procedure, shortened: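 HepG2-AhR-luc (HG2L7.5c1) cells, 4000/well, treated 24 h at 37 C with compound; viability measured as CellTiter-Fluor fluorescence after 30 min in the same wells as the luciferase read.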

[13] = molecular target: Peroxisome proliferator-activated receptor gamma (Homo sapiens) (UniProt P37231); assay: qHTS assay to identify small molecule agonists of the peroxisome proliferator-activated receptor gamma (PPARg) signaling pathway (AID 743094; active means well fitted activation curve with a large enough effect in the signal ratio in the repeat runs, not every such curve was filed as active; the % refers to the signal ratio)
Peroxisome proliferator-activated receptor gamma (Homo sapiens), sequence (P37231 whole entry, looked up): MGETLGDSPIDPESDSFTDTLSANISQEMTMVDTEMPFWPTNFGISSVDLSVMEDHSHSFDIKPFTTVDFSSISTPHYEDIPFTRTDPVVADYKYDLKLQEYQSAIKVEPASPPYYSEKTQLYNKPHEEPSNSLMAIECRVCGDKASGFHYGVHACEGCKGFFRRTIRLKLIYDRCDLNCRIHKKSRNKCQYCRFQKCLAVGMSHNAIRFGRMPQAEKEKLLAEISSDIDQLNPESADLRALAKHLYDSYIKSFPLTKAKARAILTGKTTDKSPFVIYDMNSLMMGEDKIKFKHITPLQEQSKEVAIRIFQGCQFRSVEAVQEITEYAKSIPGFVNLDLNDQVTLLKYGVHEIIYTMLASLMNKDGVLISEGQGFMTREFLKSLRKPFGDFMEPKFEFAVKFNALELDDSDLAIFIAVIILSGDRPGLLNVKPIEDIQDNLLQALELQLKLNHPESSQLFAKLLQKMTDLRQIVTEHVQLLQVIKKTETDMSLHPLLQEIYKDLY
Procedure, shortened: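 Compounds dissolved in DMSO were added to PPARg UAS-bla HEK293H cells for 17 h at 37C, and reporter expression was quantified by fluorescence intensity after 1 h with LiveBLAzer B/G FRET substrate.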

[14] = molecular target: Peroxisome proliferator-activated receptor gamma (Homo sapiens) (UniProt P37231); assay: qHTS assay to identify small molecule antagonists of the peroxisome proliferator-activated receptor gamma (PPARg) signaling pathway (AID 743191; calls by dose curve; further: series mostly up to about 63 µM; nearly all actives have a fitted effect of over 30% in size)
Procedure, shortened: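 GeneBLAzer PPARg UAS-bla HEK293H cells, 5 h post-plating, exposed to compounds 17 h at 37C. LiveBLAzer B/G FRET substrate added for 1 h at room temperature; beta-lactamase reporter read by fluorescence intensity.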

[15] = qHTS assay to identify small molecule antagonists of the peroxisome proliferator-activated receptor gamma (PPARg) signaling pathway - cell viability counter screen (AID 743194); further: nearly all actives have a fitted effect of over 55% in size
Procedure, shortened: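 Cytotoxicity counter screen in PPARg-bla HEK293H cells, same wells as reporter assay. Compounds plus 50 nM rosiglitazone (final) for 17 h at 37 C, then viability read by CellTiter-Glo luminescence.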

[16] = qHTS assay for small molecule agonists of the antioxidant response element (ARE) signaling pathway (AID 743202; active means well fitted activation curve with a large enough effect in the signal ratio in the repeat runs, not every such curve was filed as active; the % refers to the signal ratio)
Procedure, shortened: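 Agonist mode reporter screen: HepG2 cells with ARE-controlled beta-lactamase are incubated with test compounds for 16 h at 37 C, and beta-lactamase activity is measured as fluorescence of cleaved B/G FRET substrate.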

[17] = qHTS assay for small molecule activators of the heat shock response signaling pathway - cell viability counter screen (AID 743209); further: nearly all actives have a fitted effect of over 50% in size
Procedure, shortened: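 Readout: CellTiter-Glo luminescence, 30 min at room temperature. System: HSE-bla HeLa cells, 1500/well, plated overnight. Treatment: compounds in DMSO, 5 h at 37 C.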

[18] = qHTS assay for small molecule activators of the heat shock response signaling pathway (AID 743210; active means well fitted activation curve with a large enough effect in the signal ratio in the repeat runs, with a control signal flat, not every such curve was filed as active; the % refers to the signal ratio;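 further: HeLa cells with beta-lactamase reporter driven by heat shock elements; series mostly up to about 63 µM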)
Procedure, shortened: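 Quantitative high-throughput format using an engineered HeLa line in which heat shock response elements drive beta-lactamase; after 5 h with compound, cells received a B/G FRET substrate and fluorescence was read.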

[19] = qHTS assay to identify small molecule agonists of the peroxisome proliferator-activated receptor delta (PPARd) signaling pathway - cell viability counter screen (AID 743211); further: nearly all actives have a fitted effect of over 55% in size
Procedure, shortened: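 Viability of GeneBLAzer PPARd UAS-bla HEK293H cells was assessed after 17 h compound incubation at 37C, using CellTiter-Glo reagent added after the reporter read and luminescence recorded 30 min later.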

[20] = qHTS assay for small molecule agonists of the antioxidant response element (ARE) signaling pathway - cell viability counter screen (AID 743203; calls by dose curve; further: nearly all actives have a fitted effect of over 55% in size)
Procedure, shortened: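 Following 16 hrs of compound treatment at 37C, HepG2 cells with an ARE-controlled beta-lactamase gene were lysed with CellTiter-Glo. Luminescence was read after 30 min at room temperature.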

Measured: Potency

CCCCCCOCCO
not listed: [20]
inactive: all other assays above

O=C(O)CC(C(=O)O)C(CC(=O)O)C(=O)O (stereo not drawn)
not listed: [14]
inactive: all other assays above

CC(C)(N)CO
not listed: [20]
inactive: all other assays above

COc1cc(Cc2cnc(N)nc2N)cc(OC)c1OC
not listed: [18] | [20]
inactive: all other assays above

Fc1ccc(Br)cc1
not listed: [14]
inactive: all other assays above

O=S1(=O)CC=CC1
inactive: all assays above

CCCCCCCCCCCCCCO
not listed: [14]
inactive: all other assays above
